This passage reports growth inhibition results from PubChem BioAssay (NCI).

The panel holds about 79,000 compounds, 15% with a hit somewhere; the sample as a whole holds those more often. Values without a mark were called inactive. Calls of active or inactive are those of the source. Cut-off read from the data, not from the text of the source: active = growth inhibition above about 70%; inactive = the rest.

Experiment [1] is described as follows: NCI Yeast Anticancer Drug Screen. Data for the rad50 strain (AID 155).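 Note: 0% = growth of vehicle-only cultures of the same strain.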 As to conditions: S. cerevisiae rad50 strain growth inhibition, hits give high values. In short, it runs like this:
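Growth of the mutant yeast was measured after compound exposure and referenced to vehicle-treated cultures.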

Experiment [2] in a line: NCI Yeast Anticancer Drug Screen. Data for the mec2-1 strain (AID 157). To be noted: S. cerevisiae mec2-1 strain, hits give high values. In short, it runs like this: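 Growth inhibition is read against vehicle-treated controls after compound exposure of the mec2-1 yeast strain, which is defective in DNA damage repair or cell cycle control.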
A short description of experiment [3]: NCI Yeast Anticancer Drug Screen. Data for the sgs1 mgt1 strain (AID 161).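 Note: 0% = growth of cultures given vehicle only.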 As to conditions: S. cerevisiae sgs1 mgt1 strain, hits give high values. In short, it runs like this: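 Compounds are added to genetically altered yeast, and growth is compared with cultures given vehicle alone to give percent inhibition.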
Experiment [4] in a line: NCI Yeast Anticancer Drug Screen. Data for the cln2 rad14 strain (AID 165).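 Note: 0% = growth equal to vehicle treated cultures.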 To be noted: S. cerevisiae cln2 rad14 strain, hits give high values. In short, it runs like this: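 Growth inhibition, relative to vehicle-treated controls, is the read-out. The test organism is a yeast strain with defined genetic alterations, cln2 rad14.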
Experiment [5] in a line: NCI Yeast Anticancer Drug Screen. Data for the bub3 strain (AID 167). To be noted: S. cerevisiae bub3 mutant strain, hits give high values. In short, it runs like this:
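Whole-cell yeast assay. The mutant strain was incubated with compounds, and growth inhibition was determined by comparison with vehicle-treated cells.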

The nature of experiment [6]: NCI Yeast Anticancer Drug Screen. Data for the mlh1 rad18 strain (AID 175). To be noted: S. cerevisiae mlh1 rad18 strain growth inhibition, hits give high values. In short, it runs like this: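 Cells of a genetically altered yeast strain, deficient in DNA damage repair, were treated with compound. Their growth was then compared with that of vehicle-treated cultures to give inhibition.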

The mark [7] stands for this setting: at 5.0 µM (retest, dose inferred, filed as 0.5).
Setting [8] is: at 50.0 µM (retest, dose inferred, filed as 5.0).

For `CC(=O)Oc1ccc(C23CC4CC(CC(C4)C2)C3)cc1`, the growth inhibition is -2% in experiment [1] (setting [7]); 98% (active) in experiment [1] (setting [8]); 98.8% (active) in experiment [1] (at 50.0 µM); -2% in experiment [2] (setting [7]); 99% (active) in experiment [2] (setting [8]); 98.5% (active) in experiment [2] (at 50.0 µM). Besides, the growth inhibition in experiment [3] (setting [7]) is 16%; in experiment [3] (setting [8]), 99% (active); in experiment [3] (at 50.0 µM), 98.6% (active); in experiment [4] (setting [7]) it was -36%; in experiment [4] (setting [8]), 99% (active); in experiment [4] (at 50.0 µM) it was 96.6% (active). Besides, the growth inhibition was 25% in experiment [5] (setting [7]); 108% (active) in experiment [5] (setting [8]); 98.8% (active) in experiment [5] (at 50.0 µM); 10% in experiment [6] (setting [7]); 99% (active) in experiment [6] (setting [8]); 98.3% (active) in experiment [6] (at 50.0 µM).

For the compound `NC(=O)c1oc([N+](=O)[O-])c(-c2ccccc2)c1-c1ccccc1`, the growth inhibition in experiment [1] (setting [7]) is 9%; in experiment [1] (setting [8]), 38%; in experiment [1] (at 50.0 µM) it was 12.4%; in experiment [2] (setting [7]), 5%; in experiment [2] (setting [8]), 50%; in experiment [2] (at 50.0 µM), 16.6%. The growth inhibition in experiment [3] (setting [7]) was 14%; in experiment [3] (setting [8]), 61%; in experiment [3] (at 50.0 µM), 55.4%; in experiment [4] (setting [7]), -6%; in experiment [4] (setting [8]), 10%; in experiment [4] (at 50.0 µM) it was -22.6%. Also, the growth inhibition in experiment [5] (setting [7]) was 16%; in experiment [5] (setting [8]) it was 80% (active); in experiment [5] (at 50.0 µM) it was 92.2% (active); in experiment [6] (setting [7]), 11%; in experiment [6] (setting [8]), 78% (active); in experiment [6] (at 50.0 µM), 64.2%.

For the compound `BrCc1ccc([Si](c2ccccc2)(c2ccccc2)c2ccc(CBr)cc2)cc1`, the growth inhibition is -3% in experiment [1] (setting [7]); -16% in experiment [1] (setting [8]); 48.1% in experiment [1] (at 50.0 µM); 14% in experiment [2] (setting [7]); 8% in experiment [2] (setting [8]); 20.1% in experiment [2] (at 50.0 µM). Further, the growth inhibition is -15% in experiment [3] (setting [7]); -18% in experiment [3] (setting [8]); 53% in experiment [3] (at 50.0 µM); -1% in experiment [4] (setting [7]); -25% in experiment [4] (setting [8]); 78.5% (active) in experiment [4] (at 50.0 µM). Also, the growth inhibition was -2% in experiment [5] (setting [7]); -15% in experiment [5] (setting [8]); 10.5% in experiment [5] (at 50.0 µM); 3% in experiment [6] (setting [7]); -30% in experiment [6] (setting [8]); 53.5% in experiment [6] (at 50.0 µM).

As to `COc1ccc(Cc2nc3ccc(Cl)cc3[nH]2)cc1`, the growth inhibition is 4% in experiment [1] (setting [7]); 42% in experiment [1] (setting [8]); 77% (active) in experiment [1] (at 50.0 µM); -4% in experiment [2] (setting [7]); 59% in experiment [2] (setting [8]); 76.4% (active) in experiment [2] (at 50.0 µM). Besides, the growth inhibition in experiment [3] (setting [7]) was 4%; in experiment [3] (setting [8]), 78% (active); in experiment [3] (at 50.0 µM), 82% (active); in experiment [4] (setting [7]) it was -6%; in experiment [4] (setting [8]), 14%; in experiment [4] (at 50.0 µM) it was 66%. For the same compound, the growth inhibition in experiment [5] (setting [7]) was 1%; in experiment [5] (setting [8]), 44%; in experiment [5] (at 50.0 µM), 84.3% (active); in experiment [6] (setting [7]) it was 23%; in experiment [6] (setting [8]), 74% (active); in experiment [6] (at 50.0 µM), 86.9% (active).

`Cc1ccc(COCO)c(O)c1`: the growth inhibition in experiment [1] (setting [7]) was -1%; in experiment [1] (setting [8]) it was -8%; in experiment [1] (at 50.0 µM), -6.7%; in experiment [2] (setting [7]), 0%; in experiment [2] (setting [8]) it was 2%; in experiment [2] (at 50.0 µM), 35.8%. In addition, the growth inhibition in experiment [3] (setting [7]) was 2%; in experiment [3] (setting [8]) it was -4%; in experiment [3] (at 50.0 µM), -10.8%; in experiment [4] (setting [7]) it was -7%; in experiment [4] (setting [8]), -3%; in experiment [4] (at 50.0 µM) it was -18.1%. For the same compound, the growth inhibition in experiment [5] (setting [7]) is -3%; in experiment [5] (setting [8]), -4%; in experiment [5] (at 50.0 µM), -0.15%; in experiment [6] (setting [7]), -1%; in experiment [6] (setting [8]) it was -4%; in experiment [6] (at 50.0 µM) it was -16.4%.

On to `C#CC(CC)(CC)NC(=O)NC(C)(C)C`, for which the growth inhibition in experiment [1] (setting [7]) is 0%; in experiment [1] (setting [8]) it was -18%; in experiment [1] (at 50.0 µM) it was 2.1%; in experiment [2] (setting [7]), -26%; in experiment [2] (setting [8]), -25%; in experiment [2] (at 50.0 µM) it was 0.85%. Besides, the growth inhibition was -11% in experiment [3] (setting [7]); -1% in experiment [3] (setting [8]); 35.5% in experiment [3] (at 50.0 µM); 2% in experiment [4] (setting [7]); 23% in experiment [4] (setting [8]); -1.85% in experiment [4] (at 50.0 µM). Also, the growth inhibition in experiment [5] (setting [7]) is -19%; in experiment [5] (setting [8]) it was -17%; in experiment [5] (at 50.0 µM) it was 28.4%; in experiment [6] (setting [7]) it was -21%; in experiment [6] (setting [8]) it was -59%; in experiment [6] (at 50.0 µM) it was 2.3%.

For the compound `O=C(CNCc1ccccc1)c1ccc(Cl)cc1`, the growth inhibition is -3% in experiment [1] (setting [7]); -6% in experiment [1] (setting [8]); 11.6% in experiment [1] (at 50.0 µM); -2% in experiment [2] (setting [7]); 6% in experiment [2] (setting [8]); 1.45% in experiment [2] (at 50.0 µM). The growth inhibition in experiment [3] (setting [7]) is -3%; in experiment [3] (setting [8]), 17%; in experiment [3] (at 50.0 µM), 8.4%; in experiment [4] (setting [7]) it was -1%; in experiment [4] (setting [8]), -22%; in experiment [4] (at 50.0 µM) it was 24.6%. For the same compound, the growth inhibition is -2% in experiment [5] (setting [7]); 35% in experiment [5] (setting [8]); -7.85% in experiment [5] (at 50.0 µM); -4% in experiment [6] (setting [7]); 14% in experiment [6] (setting [8]); 14.5% in experiment [6] (at 50.0 µM).

For `COC(=S)S`, the growth inhibition in experiment [1] (setting [7]) is 3%; in experiment [1] (setting [8]), 1%; in experiment [1] (at 50.0 µM), 41.9%; in experiment [2] (setting [7]), -2%; in experiment [2] (setting [8]), 0%; in experiment [2] (at 50.0 µM) it was 18.7%. In addition, the growth inhibition in experiment [3] (setting [7]) was 5%; in experiment [3] (setting [8]) it was 0%; in experiment [3] (at 50.0 µM), -11.4%; in experiment [4] (setting [7]) it was -4%; in experiment [4] (setting [8]), -2%; in experiment [4] (at 50.0 µM) it was -45.5%. The growth inhibition in experiment [5] (setting [7]) was -3%; in experiment [5] (setting [8]) it was -5%; in experiment [5] (at 50.0 µM), 15.6%; in experiment [6] (setting [7]), 1%; in experiment [6] (setting [8]), 6%; in experiment [6] (at 50.0 µM), -24.7%.

`O=[N+]([O-])c1ccc(C2=Nn3c(nnc3-c3ccc(Cl)cc3)SC2)o1`: the growth inhibition in experiment [1] (setting [7]) is 19%; in experiment [1] (setting [8]), 83% (active); in experiment [1] (at 50.0 µM), 66.5%; in experiment [2] (setting [7]), 10%; in experiment [2] (setting [8]) it was 44%; in experiment [2] (at 50.0 µM) it was 37.7%. In addition, the growth inhibition in experiment [3] (setting [7]) was 29%; in experiment [3] (setting [8]), 73% (active); in experiment [3] (at 50.0 µM), 62.1%; in experiment [4] (setting [7]) it was -2%; in experiment [4] (setting [8]), 94% (active); in experiment [4] (at 50.0 µM), 65.5%. Besides, the growth inhibition is 12% in experiment [5] (setting [7]); 93% (active) in experiment [5] (setting [8]); 55.9% in experiment [5] (at 50.0 µM); 30% in experiment [6] (setting [7]); 91% (active) in experiment [6] (setting [8]); 79.3% (active) in experiment [6] (at 50.0 µM).
